In PubChem BioAssay (NCI):
Several values for one entry are separate records, joined by “and”; a condition that tells them apart may be missing. Equal entries are not always repeated. About 79,000 compounds went through this panel and 15% of them were active in at least one assay; those are over-represented in the sample as a whole. Activity calls are given as the source filed them. Cut-off read from the data, not from the text of the source: active = growth inhibition above about 70%; inactive = the rest.

Experiments:
[1] = NCI Yeast Anticancer Drug Screen. Data for the rad50 strain (AID 155);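 note: 0% = growth of vehicle-only cultures of the same strain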; conditions: S. cerevisiae rad50 strain growth inhibition, active compounds read high; at 50.0 µM unless noted
Summary of the method: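 Genetically altered yeast (DNA repair pathway); compound treatment; growth inhibition vs vehicle ctrl.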

[2] = NCI Yeast Anticancer Drug Screen. Data for the mec2-1 strain (AID 157); conditions: S. cerevisiae mec2-1 strain, active compounds read high
Summary of the method: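 mec2-1 yeast strain, carrying an alteration in DNA damage repair or cell cycle control, was exposed to compounds; growth inhibition was measured relative to vehicle-treated controls.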

[3] = NCI Yeast Anticancer Drug Screen. Data for the cln2 rad14 strain (AID 165);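 note: 0% = growth equal to vehicle treated cultures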; conditions: S. cerevisiae cln2 rad14 strain, active compounds read high
Summary of the method: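 Yeast carrying cln2 and rad14 alterations (cell cycle control and DNA damage repair) were exposed to compounds. Growth inhibition was measured against vehicle-treated controls.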

[4] = NCI Yeast Anticancer Drug Screen. Data for the bub3 strain (AID 167); conditions: S. cerevisiae bub3 mutant strain, active compounds read high
Summary of the method: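 Yeast carrying a defined mutation is treated with each compound, and growth is compared with that of vehicle-exposed cells to give inhibition.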

[5] = NCI Yeast Anticancer Drug Screen. Data for the mlh1 rad18 strain (AID 175); conditions: S. cerevisiae mlh1 rad18 strain growth inhibition, active compounds read high
Summary of the method: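 Growth inhibition of the yeast strain was measured after compound exposure and expressed relative to vehicle-treated controls. The strain carries defined defects in DNA damage repair.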

[6] = NCI Yeast Anticancer Drug Screen. Data for the sgs1 mgt1 strain (AID 161);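 note: 0% = growth of cultures given vehicle only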; conditions: S. cerevisiae sgs1 mgt1 strain, active compounds read high
Summary of the method: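 This yeast growth screen uses a strain with defined DNA-repair lesions; compound-treated growth is compared with vehicle-treated growth.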

[7] = at 5.0 µM (retest, dose inferred, filed as 0.5)
[8] = at 50.0 µM (retest, dose inferred, filed as 5.0)

Measured: growth inhibition

CC/C=C/C(CC)(C(=O)OCC)C(=O)OCC
inactive: [1] 5.45% | [2]; at 50.0 µM unless noted -15.8% | [3]; at 50.0 µM unless noted -2% | [4]; at 50.0 µM unless noted -16.3% | [5]; at 50.0 µM unless noted -20.1%

C=C(C)C1CC[C@@](C)(O)[C@H](C#N)C1 (stereo not given in full)
inactive: [1] 6.15% | [2]; at 50.0 µM unless noted -15.7% | [3]; at 50.0 µM unless noted -12.2% | [4]; at 50.0 µM unless noted -38.5% | [5]; at 50.0 µM unless noted -44%

COc1c(Cl)cc(C(c2cc(Cl)c(OC)c(Cl)c2)C(Cl)(Cl)Cl)cc1Cl
inactive: [1] -11.7% | [2]; at 50.0 µM unless noted -16.4% | [3]; at 50.0 µM unless noted -23.7% | [4]; at 50.0 µM unless noted -3.95% | [5]; at 50.0 µM unless noted 10.4%

O=C1CCC(c2nc3ccccc3[nH]2)N1Cc1ccccc1 (stereo not given)
inactive: [1] 13.9% | [2]; at 50.0 µM unless noted 2.3% | [3]; at 50.0 µM unless noted 4.35% | [4]; at 50.0 µM unless noted 6.4% | [5]; at 50.0 µM unless noted 18.9%

CSc1nc2c(nc(N)n2C2OCC(O)C(O)C2O)c(=O)n1C (stereo not given)
inactive: [1] 12.1% | [2]; at 50.0 µM unless noted 14.1% | [3]; at 50.0 µM unless noted 32.6% | [4]; at 50.0 µM unless noted 17.9% | [5]; at 50.0 µM unless noted 32.2%

CC1=C(CCC(=O)O)C(=O)C(CCC(=O)O)C(C)(C)C1 (stereo not given)
inactive: [1] 19.4% | [2]; at 50.0 µM unless noted 7.45% | [3]; at 50.0 µM unless noted 56.6% | [4]; at 50.0 µM unless noted 4.6% | [5]; at 50.0 µM unless noted 8.15%

CCOC(=O)c1nc2ccccc2nc1NCc1cc(OC)c(OC)c(OC)c1
inactive: [1] -14.9% | [2]; at 50.0 µM unless noted -11.9% | [3]; at 50.0 µM unless noted 5.65% | [4]; at 50.0 µM unless noted -7.9% | [5]; at 50.0 µM unless noted -29.4%

COC(=O)c1ccccc1NC(=O)c1c(-c2ccccc2Cl)noc1C
active: [1] 72% | [4]; at 50.0 µM unless noted 77.2%
inactive: [2]; at 50.0 µM unless noted 67.8% | [3]; at 50.0 µM unless noted 46.9% | [5]; at 50.0 µM unless noted 54.9%

NCCNCCNCCN
inactive: [1] -12.4% and -8.1% | [2]; at 50.0 µM unless noted -7.65% and -20.7% | [3]; at 50.0 µM unless noted -28.9% | [4]; at 50.0 µM unless noted -5.35% | [5]; at 50.0 µM unless noted -19.4% and 29.1%

COc1ccc(Cl)cc1N
inactive: [1] -14.3% and 17.1% | [2]; at 50.0 µM unless noted -15.6% and -4% | [3]; at 50.0 µM unless noted 8.35% and 22.1% | [4]; at 50.0 µM unless noted 3.25% and -3.2% | [5]; at 50.0 µM unless noted -7.55% and 16.1%

CCC(=O)OCC(CC(=O)NCCc1ccccc1)=NCCc1ccccc1
inactive: [1] 18.6% | [2]; at 50.0 µM unless noted -0.6% | [3]; at 50.0 µM unless noted 9.15% | [4]; at 50.0 µM unless noted 2.55% | [5]; at 50.0 µM unless noted 14.9%

O=C(O)CCC(=O)c1ccc(F)cc1
inactive: [1] -20.6% | [2]; at 50.0 µM unless noted -13.7% | [3]; at 50.0 µM unless noted -0.95% | [4]; at 50.0 µM unless noted -22.6% | [5]; at 50.0 µM unless noted -7.65%

CC(=O)Oc1c(C)c2c(c3ncccc13)OC(C)C2 (stereo not given)
inactive: [1] 39.2% | [2]; at 50.0 µM unless noted 14.1% | [3]; at 50.0 µM unless noted 19.1% | [4]; at 50.0 µM unless noted 40.1% | [5]; at 50.0 µM unless noted 34.8%

CCc1cccc(C(C)C)c1NC(=O)C(=O)Nn1c(=S)[nH]c2ccccc2c1=O
inactive: [1] -7.15% | [2]; at 50.0 µM unless noted -23.1% | [3]; at 50.0 µM unless noted 2.75% | [4]; at 50.0 µM unless noted -17.2% | [5]; at 50.0 µM unless noted -12.6%

O=C1C(O)C(O)C(O)C(O)C1O (stereo not given)
inactive: [2]; at 50.0 µM unless noted 20.5% and -17.2% | [6]; at 50.0 µM unless noted 3.9% and -36.9% | [3]; at 50.0 µM unless noted 15.9% and -12.3% | [4]; at 50.0 µM unless noted 20.8% and -8.35% | [5]; at 50.0 µM unless noted 19.7% and -3.55%

NC1CCC(C(=O)O)CC1 (stereo not given)
inactive: [2]; at 50.0 µM unless noted 0.95% and 15.9% | [6]; at 50.0 µM unless noted -3.5% and 4.4% | [3]; at 50.0 µM unless noted -52% and 57% | [4]; at 50.0 µM unless noted 6.15% and 61.3% | [5]; at 50.0 µM unless noted -7.65% and 28.4%

O=C(CCCN1CCC2(CC1)CC(=O)N(N1CCOCC1)C2=O)c1ccc(F)cc1
inactive: [2]; at 50.0 µM unless noted 6.1% | [6]; at 50.0 µM unless noted 2.75% | [3]; at 50.0 µM unless noted 4.5% | [4]; at 50.0 µM unless noted -3.4% | [5]; at 50.0 µM unless noted 14.9%

COc1cc(Nc2nc3ccc(C(F)(F)F)cc3nc2C(=O)O)cc(OC)c1OC
inactive: [2]; at 50.0 µM unless noted 20.3% | [6]; at 50.0 µM unless noted 29.9% | [3]; at 50.0 µM unless noted 48.7% | [4]; at 50.0 µM unless noted 24.8% | [5]; at 50.0 µM unless noted 10.3%

CCOC(=O)c1[nH]c(C)c(/C=N/O)c1C
inactive: [2]; at 50.0 µM unless noted -1.8% | [6]; at 50.0 µM unless noted 6.65% | [3]; at 50.0 µM unless noted 13.6% | [4]; at 50.0 µM unless noted 10.1% | [5]; at 50.0 µM unless noted 15.2%

Cc1nnc2sc(N/N=C/c3ccccc3)nn12
inactive: [2]; at 50.0 µM unless noted -29.9% | [6]; at 50.0 µM unless noted -69.2% | [3]; at 50.0 µM unless noted -13.8% | [4]; at 50.0 µM unless noted -10.1% | [5]; at 50.0 µM unless noted -71.3%

CCCCNc1ccc(Nc2ccccc2)cc1
active: [2]; [8] 96% | [6]; [8] 97% | [3]; [8] 87% | [4]; [8] 97% | [5]; [8] 94%
inactive: [2]; [7] 1% | [6]; [7] 14% | [3]; [7] 1% | [4]; [7] 2% | [5]; [7] -40%

NNC(=O)c1c(O)ccc2ccccc12
inactive: [2]; at 50.0 µM unless noted -28.1% | [6]; at 50.0 µM unless noted 23.4% | [3]; at 50.0 µM unless noted 20.2% | [4]; at 50.0 µM unless noted -4.2% | [5]; at 50.0 µM unless noted 12.6%

O=Cc1ccccc1OCCOc1ccccc1C=O
inactive: [2]; at 50.0 µM unless noted 1.35% | [6]; at 50.0 µM unless noted 10.2% | [3]; at 50.0 µM unless noted -24% | [4]; at 50.0 µM unless noted 9.4% | [5]; at 50.0 µM unless noted 19.1%

COc1ccc(C2OC3=C(Nc4cc(C)c(C)cc4N3)C2=O)cc1 (stereo not given)
inactive: [2]; at 50.0 µM unless noted -8.05% | [6]; at 50.0 µM unless noted 2.05% | [3]; at 50.0 µM unless noted -1.35% | [4]; at 50.0 µM unless noted -22.3% | [5]; at 50.0 µM unless noted 13.8%

O=C(Oc1ccccc1)C(=O)Oc1ccccc1
inactive: [2]; at 50.0 µM unless noted -24.9% | [6]; at 50.0 µM unless noted -8.75% | [3]; at 50.0 µM unless noted -15.4% | [4]; at 50.0 µM unless noted -0.1% | [5]; at 50.0 µM unless noted 6.4%

COc1ccc(C2=C(c3ccccc3)C(=O)C3(c4ccccc4)CC23c2ccc(OC)cc2)cc1 (stereo not given)
inactive: [2]; at 50.0 µM unless noted 17.6% | [6]; at 50.0 µM unless noted 15.5% | [3]; at 50.0 µM unless noted 1.85% | [4]; at 50.0 µM unless noted 1.15% | [5]; at 50.0 µM unless noted 4.7%

COc1ccccc1OC(=O)c1ccc(Cl)cc1
inactive: [2]; at 50.0 µM unless noted -17.6% | [6]; at 50.0 µM unless noted 18.7% | [3]; at 50.0 µM unless noted -63.9% | [4]; at 50.0 µM unless noted 1.35% | [5]; at 50.0 µM unless noted 0.75%

O=C(F)c1cccc2ccccc12
inactive: [2]; at 50.0 µM unless noted -14.7% | [6]; at 50.0 µM unless noted -1% | [3]; at 50.0 µM unless noted 7.6% | [4]; at 50.0 µM unless noted -19.6% | [5]; at 50.0 µM unless noted -31.3%

CC(C)(C)CNCCO
inactive: [2]; at 50.0 µM unless noted -23.4% | [6]; at 50.0 µM unless noted -2% | [3]; at 50.0 µM unless noted -7.5% | [4]; at 50.0 µM unless noted -7.55% | [5]; at 50.0 µM unless noted -6.3%

c1cncc(C2c3[nH]c4ccccc4c3CCN2CCCN2CCCCC2)c1 (stereo not given)
inactive: [2]; at 50.0 µM unless noted -36.7% | [6]; at 50.0 µM unless noted 2.3% | [3]; at 50.0 µM unless noted 10.7% | [4]; at 50.0 µM unless noted -9.55% | [5]; at 50.0 µM unless noted -0.5%

CC[C@H](CC[C@@H](C)[C@H]1CC[C@H]2[C@@H]3CC=C4C[C@@H](O)CC[C@]4(C)[C@H]3CC[C@]12C)C(C)C
inactive: [2]; at 50.0 µM unless noted -4.1% and -11.6% | [6]; at 50.0 µM unless noted 26.6% and -12.2% | [3]; at 50.0 µM unless noted 15.9% and 7.85% | [4]; at 50.0 µM unless noted 5.95% and -13.2% | [5]; at 50.0 µM unless noted 13.1% and -3.05%
